# Test results reported in PubChem BioAssay (NCI).
# Compounds without any hit were thinned out: in the full panel of roughly 79,000, 15% have a hit. Values without a mark were called inactive. Activity calls are given as the source filed them. Rule as the data show it: active = growth inhibition above about 70%; inactive = the rest.
# Experiments:
# [1] = NCI Yeast Anticancer Drug Screen. Data for the rad52 strain (AID 147);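 also: 0% = growth of vehicle-treated control cultures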; settings: S. cerevisiae rad52 mutant growth inhibition, stronger effect = higher value
# Outline: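 Read-out: growth inhibition versus vehicle-treated controls. Cells were a DNA repair-deficient yeast strain treated with compounds.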
# [2] = NCI Yeast Anticancer Drug Screen. Data for the rad50EPP+ strain (AID 151);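 also: 0% = growth of vehicle-treated control cultures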; settings: S. cerevisiae rad50 mutant strain, stronger effect = higher value
# Outline: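 Growth inhibition read against vehicle controls in rad50EPP+ yeast, a strain altered in DNA damage repair, after compound exposure.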
# [3] = NCI Yeast Anticancer Drug Screen. Data for the mgt1 strain (AID 153); settings: S. cerevisiae mgt1 mutant growth inhibition, stronger effect = higher value
# Outline: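 mgt1 yeast grown with test compound; read-out is growth inhibition versus vehicle-treated cultures.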
# [4] = NCI Yeast Anticancer Drug Screen. Data for the rad50 strain (AID 155);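 also: 0% = growth of vehicle-only cultures of the same strain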; settings: S. cerevisiae rad50 strain growth inhibition, stronger effect = higher value
# Outline: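 Relative growth inhibition (compound vs vehicle) was measured in yeast with a defined repair-gene alteration.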
# [5] = NCI Yeast Anticancer Drug Screen. Data for the mec2-1 strain (AID 157); settings: S. cerevisiae mec2-1 strain, stronger effect = higher value
# Outline: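 Yeast mec2-1 mutant treated with compound. Readout: growth inhibition vs vehicle controls.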
# [6] = NCI Yeast Anticancer Drug Screen. Data for the rad14 strain (AID 159);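 also: 0% = growth of vehicle-treated control cultures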; settings: S. cerevisiae rad14 strain growth inhibition, stronger effect = higher value
# Outline: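 Screen for anticancer potential: a yeast strain altered in DNA damage repair is grown with compound, and reduced growth is quantified against vehicle controls.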
# [7] = NCI Yeast Anticancer Drug Screen. Data for the sgs1 mgt1 strain (AID 161);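 also: 0% = growth of cultures given vehicle only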; settings: S. cerevisiae sgs1 mgt1 strain, stronger effect = higher value
# Outline: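 Genetically altered yeast, compound exposure, growth inhibition relative to vehicle.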
# [8] = NCI Yeast Anticancer Drug Screen. Data for the CLN2oe strain (AID 163);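 also: 0% = growth of vehicle-only control cultures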; settings: S. cerevisiae CLN2oe strain, stronger effect = higher value
# Outline: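 Read-out: yeast growth inhibition, expressed relative to vehicle-only controls. The strain bears an engineered cell-cycle alteration.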
# [9] = NCI Yeast Anticancer Drug Screen. Data for the cln2 rad14 strain (AID 165);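 also: 0% = growth equal to vehicle treated cultures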; settings: S. cerevisiae cln2 rad14 strain, stronger effect = higher value
# Outline: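 cln2 rad14 yeast strain; compound exposure; growth inhibition read vs vehicle controls.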
# [10] = NCI Yeast Anticancer Drug Screen. Data for the bub3 strain (AID 167); settings: S. cerevisiae bub3 mutant strain, stronger effect = higher value
# Outline: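 Screening used yeast with an engineered genetic alteration affecting cell cycle control. Compound-exposed cultures were compared with vehicle cultures, and reduced growth was taken as inhibition.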
# [11] = NCI Yeast Anticancer Drug Screen. Data for the wt2 strain (AID 169);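 also: 0% = growth of vehicle-treated yeast cultures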; settings: S. cerevisiae wt2 strain growth inhibition, stronger effect = higher value
# Outline: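 Read-out: growth inhibition versus vehicle-treated control cultures after compound exposure of the yeast strain.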
# [12] = NCI Yeast Anticancer Drug Screen. Data for the mlh1 strain (AID 171);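 also: 0% = growth of vehicle-treated control cultures of the same strain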; settings: S. cerevisiae mlh1 strain growth inhibition, stronger effect = higher value
# Outline: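 Read-out: growth inhibition versus vehicle controls. Strain: engineered yeast with a defined DNA repair or cell cycle defect, compound-treated.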
# [13] = NCI Yeast Anticancer Drug Screen. Data for the sgs1 strain (AID 173);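 also: 0% = growth of vehicle-only control cultures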; settings: S. cerevisiae sgs1 mutant, stronger effect = higher value
# Outline: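 Read-out: yeast growth inhibition relative to vehicle controls, following compound exposure of a strain with a defined DNA repair/cell cycle alteration.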
# [14] = NCI Yeast Anticancer Drug Screen. Data for the mlh1 rad18 strain (AID 175); settings: S. cerevisiae mlh1 rad18 strain growth inhibition, stronger effect = higher value
# Outline: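 Yeast w/ defined DNA-repair lesions; compound exposure; growth vs vehicle controls → % inhibition.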
# [15] = NCI Yeast Anticancer Drug Screen. Data for the rad18 strain (AID 177); settings: S. cerevisiae rad18 mutant growth inhibition, stronger effect = higher value
# Outline: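 Readout: growth inhibition vs vehicle controls. Cells: genetically altered yeast strain, DNA repair defect.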
# [16] = NCI Yeast Anticancer Drug Screen. Data for the wt1 strain (AID 149);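 also: 0% = growth of vehicle-treated wt1 cultures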; settings: S. cerevisiae wt1 strain (SPY 50644) growth inhibition, stronger effect = higher value
# Outline: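 Using yeast strain wt1, compound-induced growth inhibition was determined against vehicle-treated cultures.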
# [17] = at 5.0 µM (retest, dose inferred, filed as 0.5)
# [18] = at 50.0 µM (retest, dose inferred, filed as 5.0)
smiles,measurement,setting,value
O=C1C(Cl)=C(Cl)C(Cl)(Cl)C(Cl)C1(Cl)Cl (stereo unspecified),growth inhibition,[1]; at 1.2 µM,14%
same,growth inhibition,[1]; at 3.7 µM,27%
same,growth inhibition,[1]; at 11.0 µM,71% (active)
same,growth inhibition,[1]; at 33.0 µM,99% (active)
same,growth inhibition,[1]; at 100.0 µM,99% (active)
same,growth inhibition,[2]; at 1.2 µM,20%
same,growth inhibition,[2]; at 3.7 µM,34%
same,growth inhibition,[2]; at 11.0 µM,58%
same,growth inhibition,[2]; at 33.0 µM,90% (active)
same,growth inhibition,[2]; at 100.0 µM,99% (active)
same,growth inhibition,[3]; at 1.2 µM,5%
same,growth inhibition,[3]; at 3.7 µM,25%
same,growth inhibition,[3]; at 11.0 µM,45%
same,growth inhibition,[3]; at 33.0 µM,99% (active)
same,growth inhibition,[3]; at 100.0 µM,99% (active)
same,growth inhibition,[4]; at 1.2 µM,16%
same,growth inhibition,[4]; at 3.7 µM,26%
same,growth inhibition,[4]; [17],21%
same,growth inhibition,[4]; at 11.0 µM,58%
same,growth inhibition,[4]; at 33.0 µM,99% (active)
same,growth inhibition,[4]; [18],98% (active)
same,growth inhibition,[4]; at 50.0 µM,99.3% (active)
same,growth inhibition,[4]; at 100.0 µM,99% (active)
same,growth inhibition,[5]; at 1.2 µM,8%
same,growth inhibition,[5]; at 3.7 µM,29%
same,growth inhibition,[5]; [17],22%
same,growth inhibition,[5]; at 11.0 µM,49%
same,growth inhibition,[5]; at 33.0 µM,99% (active)
same,growth inhibition,[5]; [18],99% (active)
same,growth inhibition,[5]; at 50.0 µM,99.5% (active)
same,growth inhibition,[5]; at 100.0 µM,99% (active)
same,growth inhibition,[6]; at 1.2 µM,17%
same,growth inhibition,[6]; at 3.7 µM,25%
same,growth inhibition,[6]; at 11.0 µM,44%
same,growth inhibition,[6]; at 33.0 µM,99% (active)
same,growth inhibition,[6]; at 100.0 µM,99% (active)
same,growth inhibition,[7]; [17],30%
same,growth inhibition,[7]; [18],99% (active)
same,growth inhibition,[7]; at 50.0 µM,99.6% (active)
same,growth inhibition,[8]; at 1.2 µM,15%
same,growth inhibition,[8]; at 3.7 µM,38%
same,growth inhibition,[8]; at 11.0 µM,54%
same,growth inhibition,[8]; at 33.0 µM,99% (active)
same,growth inhibition,[8]; at 100.0 µM,99% (active)
same,growth inhibition,[9]; [17],9%
same,growth inhibition,[9]; [18],96% (active)
same,growth inhibition,[9]; at 50.0 µM,96.8% (active)
same,growth inhibition,[10]; at 1.2 µM,11%
same,growth inhibition,[10]; at 3.7 µM,28%
same,growth inhibition,[10]; [17],5%
same,growth inhibition,[10]; at 11.0 µM,59%
same,growth inhibition,[10]; at 33.0 µM,99% (active)
same,growth inhibition,[10]; [18],98% (active)
same,growth inhibition,[10]; at 50.0 µM,99.5% (active)
same,growth inhibition,[10]; at 100.0 µM,97% (active)
same,growth inhibition,[11]; at 1.2 µM,-14%
same,growth inhibition,[11]; at 3.7 µM,-6%
same,growth inhibition,[11]; at 11.0 µM,54%
same,growth inhibition,[11]; at 33.0 µM,100% (active)
same,growth inhibition,[11]; at 100.0 µM,99% (active)
same,growth inhibition,[12]; at 1.2 µM,12%
same,growth inhibition,[12]; at 3.7 µM,26%
same,growth inhibition,[12]; at 11.0 µM,66%
same,growth inhibition,[12]; at 33.0 µM,99% (active)
same,growth inhibition,[12]; at 100.0 µM,99% (active)
same,growth inhibition,[13]; at 1.2 µM,-7%
same,growth inhibition,[13]; at 3.7 µM,36%
same,growth inhibition,[13]; at 11.0 µM,81% (active)
same,growth inhibition,[13]; at 33.0 µM,100% (active)
same,growth inhibition,[13]; at 100.0 µM,99% (active)
same,growth inhibition,[14]; [17],26%
same,growth inhibition,[14]; [18],99% (active)
same,growth inhibition,[14]; at 50.0 µM,99.4% (active)
same,growth inhibition,[15]; at 1.2 µM,40%
same,growth inhibition,[15]; at 3.7 µM,73% (active)
same,growth inhibition,[15]; at 11.0 µM,90% (active)
same,growth inhibition,[15]; at 33.0 µM,99% (active)
same,growth inhibition,[15]; at 100.0 µM,99% (active)
CC(=O)CC(=O)/C=C/c1cccs1,growth inhibition,[16]; at 1.2 µM,-25%
same,growth inhibition,[16]; at 3.7 µM,-23%
same,growth inhibition,[16]; at 11.0 µM,-22%
same,growth inhibition,[16]; at 33.0 µM,-19%
same,growth inhibition,[16]; at 100.0 µM,59%
same,growth inhibition,[2]; at 1.2 µM,7%
same,growth inhibition,[2]; at 3.7 µM,0%
same,growth inhibition,[2]; at 11.0 µM,33%
same,growth inhibition,[2]; at 33.0 µM,89% (active)
same,growth inhibition,[2]; at 100.0 µM,92% (active)
same,growth inhibition,[4]; at 1.2 µM,-3%
same,growth inhibition,[4]; at 3.7 µM,-5%
same,growth inhibition,[4]; [17],97% (active)
same,growth inhibition,[4]; at 11.0 µM,18%
same,growth inhibition,[4]; at 33.0 µM,76% (active)
same,growth inhibition,[4]; [18],100% (active)
same,growth inhibition,[4]; at 50.0 µM,68.7%
same,growth inhibition,[4]; at 100.0 µM,92% (active)
same,growth inhibition,[5]; at 1.2 µM,-36%
same,growth inhibition,[5]; at 3.7 µM,-38%
same,growth inhibition,[5]; [17],94% (active)
same,growth inhibition,[5]; at 11.0 µM,-21%
same,growth inhibition,[5]; at 33.0 µM,10%
same,growth inhibition,[5]; [18],99% (active)
same,growth inhibition,[5]; at 50.0 µM,50%
same,growth inhibition,[5]; at 100.0 µM,77% (active)
same,growth inhibition,[6]; at 1.2 µM,-12%
same,growth inhibition,[6]; at 3.7 µM,-9%
same,growth inhibition,[6]; at 11.0 µM,6%
same,growth inhibition,[6]; at 33.0 µM,8%
same,growth inhibition,[6]; at 100.0 µM,89% (active)
same,growth inhibition,[7]; [17],-16%
same,growth inhibition,[7]; [18],44%
same,growth inhibition,[7]; at 50.0 µM,51.2%
same,growth inhibition,[8]; at 1.2 µM,-27%
same,growth inhibition,[8]; at 3.7 µM,-30%
same,growth inhibition,[8]; at 11.0 µM,-24%
same,growth inhibition,[8]; at 33.0 µM,2%
same,growth inhibition,[8]; at 100.0 µM,38%
same,growth inhibition,[9]; [17],15%
same,growth inhibition,[9]; [18],72% (active)
same,growth inhibition,[9]; at 50.0 µM,32.1%
same,growth inhibition,[10]; at 1.2 µM,2%
same,growth inhibition,[10]; at 3.7 µM,-10%
same,growth inhibition,[10]; [17],-1%
same,growth inhibition,[10]; at 11.0 µM,-27%
same,growth inhibition,[10]; at 33.0 µM,21%
same,growth inhibition,[10]; [18],53%
same,growth inhibition,[10]; at 50.0 µM,19%
same,growth inhibition,[10]; at 100.0 µM,90% (active)
same,growth inhibition,[11]; at 1.2 µM,-17%
same,growth inhibition,[11]; at 3.7 µM,-17%
same,growth inhibition,[11]; at 11.0 µM,-9%
same,growth inhibition,[11]; at 33.0 µM,-10%
same,growth inhibition,[11]; at 100.0 µM,84% (active)
same,growth inhibition,[12]; at 1.2 µM,-21%
same,growth inhibition,[12]; at 3.7 µM,-24%
same,growth inhibition,[12]; at 11.0 µM,-1%
same,growth inhibition,[12]; at 33.0 µM,16%
same,growth inhibition,[12]; at 100.0 µM,88% (active)
same,growth inhibition,[13]; at 1.2 µM,-18%
same,growth inhibition,[13]; at 3.7 µM,-8%
same,growth inhibition,[13]; at 11.0 µM,26%
same,growth inhibition,[13]; at 33.0 µM,30%
same,growth inhibition,[13]; at 100.0 µM,93% (active)
same,growth inhibition,[14]; [17],100% (active)
same,growth inhibition,[14]; [18],100% (active)
same,growth inhibition,[14]; at 50.0 µM,64.8%
same,growth inhibition,[15]; at 1.2 µM,-20%
same,growth inhibition,[15]; at 3.7 µM,-26%
same,growth inhibition,[15]; at 11.0 µM,12%
same,growth inhibition,[15]; at 33.0 µM,20%
same,growth inhibition,[15]; at 100.0 µM,88% (active)
